Active and inactive are the calls of the source. Calls come from the whole dose curve; as a rule, active = well fitted curve in the direction sought with a large enough effect; inconclusive = small, poorly fitted or top-dose-only effect, or another doubt; inactive = no such curve, though single readings can be large or run the other way.
molecular target: Hexokinase-4 (Homo sapiens) + Glucokinase regulatory protein (Homo sapiens) (UniProt P35557+Q14397); assay: qHTS assay for inhibitors of recombinant human GCK-GKRP interaction: Diaphorase-coupled assay (AID 743205); conditions: G6PDH/diaphorase resorufin fluorescence; series mostly up to 57.5 µM; activity change, positive = activation: at the top concentration
Excerpt: Glucokinase (GCK) is a glucose sensor in hepatocytes and pancreatic beta-cells. Hepatic GCK is regulated by glucokinase regulatory protein (GKRP), which is predominantly localized to the liver. GKRP binds to GCK inhibiting its activity in the fasting state while in the presence of glucose the GKRP is displaced. There is an additional layer of regulation by fructose 1-phosphate and fructose 6-phosphate, which inhibit and enhance the GCK-GKRP interaction, respectively. GCK plays a role in glucose homeostasis and there is an interest in the development of strategies to activate GCK to lower blood glucose levels in type 2 diabetes. To date the majority of effort has focused on direct activation of GCK and the assays developed herein look to activate GCK by inhibiting its binding to GKRP. A compound that inhibits the interaction of GCK with GKRP could be important for the treatment of diabetes and can also be used as a tool compound to further elucidate GCK-GKRP biology. To that end, we have developed a sensitive HTS biochemical assay where in GCK activity is coupled to G6PDH and Diaphorase to interrogate the GCK-GKRP interaction. This assay was screened against a small compound library to look for modulators of activity.
2 uL of substrate (columns 1-48) are dispensed into Greiner, black solid-bottom 1536-well assay plates. Compounds (23 nL) are then transferred via Kalypsys pin tool equipped with 1536-pin array (10 nL slotted pins, V&P Scientific, San Diego, CA). The library compounds are in columns 5-48 and columns 1-4 serve as controls with DMSO in columns 1 and 3 and 26 mM 1:1.5 fold serial of gluckokinase activator (GKA-EMD) in column 2 and 26 mM of the glucokinase activator (GKA-EMD) in column 4. Following addition of compound and a 20 minute incubation, 1 uL of enzyme mix (GST-GCK, FLAG-GKRP and diaphorase) is added to columns 1, 2, 4-48 and 1 uL of no enzyme mix (FLAG-GKRP and diaphorase) is added to column 3 and the fluorescent product resorufin generated from resazurin was monitored on a Viewlux (PerkinElmer, Shelton, CT, USA) with excitation at 525 nm and emission at 590 nm in kinetic mode where the plate was read every minute for 30 minutes. The final concentration of reagents in the reaction are 25 mM Hepes pH 7.6, 25 mM KCl, 2 mM MgCl2, 1.4 mM 2-mercaptoethanol, 0.025% BSA, 0.01% Tween-20, 0.15 mM NADP+, 5 mM glucose, 0.4 mM ATP, 4 U/ml G6PDH, 0.1 mM resazurin, 10 nM GST-GCK, 10 nM FLAG-GKRP, diaphorase (0.1 mg/mL). Data are normalized to DMSO-treated control columns with (maximum signal) and without (minimum signal) enzyme.
Potency is the fitted concentration of half-maximal effect.

Sequence of Hexokinase-4 (Homo sapiens) + Glucokinase regulatory protein (Homo sapiens) (P35557 whole entry, looked up): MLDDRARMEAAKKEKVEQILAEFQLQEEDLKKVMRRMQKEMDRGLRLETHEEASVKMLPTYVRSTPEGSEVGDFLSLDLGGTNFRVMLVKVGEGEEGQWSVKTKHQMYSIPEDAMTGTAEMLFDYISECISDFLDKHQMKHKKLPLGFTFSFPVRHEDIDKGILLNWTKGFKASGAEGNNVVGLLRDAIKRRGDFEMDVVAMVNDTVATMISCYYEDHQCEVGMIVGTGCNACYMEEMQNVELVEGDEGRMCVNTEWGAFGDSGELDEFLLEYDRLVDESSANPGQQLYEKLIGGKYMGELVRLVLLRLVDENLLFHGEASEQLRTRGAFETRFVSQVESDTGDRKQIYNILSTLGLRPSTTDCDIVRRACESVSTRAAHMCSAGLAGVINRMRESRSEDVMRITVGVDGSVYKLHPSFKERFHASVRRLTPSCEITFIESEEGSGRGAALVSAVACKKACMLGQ
Sequence of Hexokinase-4 (Homo sapiens) + Glucokinase regulatory protein (Homo sapiens) (Q14397 whole entry, looked up): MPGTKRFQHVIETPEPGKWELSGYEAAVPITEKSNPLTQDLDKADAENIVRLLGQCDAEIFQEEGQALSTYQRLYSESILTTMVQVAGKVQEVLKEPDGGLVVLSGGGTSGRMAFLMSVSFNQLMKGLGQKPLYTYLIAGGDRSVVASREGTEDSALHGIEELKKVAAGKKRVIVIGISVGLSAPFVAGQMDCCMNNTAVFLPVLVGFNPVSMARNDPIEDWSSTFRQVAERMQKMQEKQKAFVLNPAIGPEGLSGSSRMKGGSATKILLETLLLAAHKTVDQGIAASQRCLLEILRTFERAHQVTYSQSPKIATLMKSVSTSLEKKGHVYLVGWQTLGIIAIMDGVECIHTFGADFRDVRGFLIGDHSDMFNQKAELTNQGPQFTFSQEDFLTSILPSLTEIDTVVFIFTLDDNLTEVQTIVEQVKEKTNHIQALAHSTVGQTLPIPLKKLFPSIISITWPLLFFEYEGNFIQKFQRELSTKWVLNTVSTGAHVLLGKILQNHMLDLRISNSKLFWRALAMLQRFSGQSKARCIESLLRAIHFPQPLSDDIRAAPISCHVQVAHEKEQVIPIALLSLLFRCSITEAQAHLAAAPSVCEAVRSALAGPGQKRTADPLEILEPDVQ

| Structure (SMILES) | activity change, positive = activation | Potency |
| --- | --- | --- |
| Cn1c(=O)c2[nH]cnc2n(C)c1=O | -1.19% (inactive) | – |
| NCCCCCC(=O)O | -3.03% (inactive) | – |
| NC(=O)NO | -0.191% (inactive) | – |
| OCCN1CCN(CCCN2c3ccccc3Sc3ccc(C(F)(F)F)cc32)CC1 | -3.93% (inactive) | – |
| Cc1ccc(C(=O)Nc2ccc(S(=O)(=O)O)c3cc(S(=O)(=O)O)cc(S(=O)(=O)O)c23)cc1NC(=O)c1cccc(NC(=O)Nc2cccc(C(=O)Nc3cc(C(=O)Nc4ccc(S(=O)(=O)O)c5cc(S(=O)(=O)O)cc(S(=O)(=O)O)c45)ccc3C)c2)c1 | – | 28.2 µM (active) |
| Fc1ccc([C@@H]2CCNC[C@H]2COc2ccc3c(c2)OCO3)cc1 | -0.0559% (inactive) | – |
| CN1CCN(CCCN2c3ccccc3Sc3ccc(Cl)cc32)CC1 | -27.4% (inactive) | – |
| CN(C)CCOC(c1ccccc1)c1ccccc1 | -0.751% (inactive) | – |
| NC(=O)OCC(COC(N)=O)c1ccccc1 | -0.545% (inactive) | – |
| O=C(Nc1ccc([N+](=O)[O-])cc1Cl)c1cc(Cl)ccc1O | -2.67% (inactive) | – |
| CN(C)c1nc(N(C)C)nc(N(C)C)n1 | -3.65% (inactive) | – |
| O=c1c(O)c(-c2ccc(O)c(O)c2)oc2cc(O)cc(O)c12 | -14.8% (inactive) | – |
| CC(CCc1ccc(O)cc1)NCCc1ccc(O)c(O)c1 (stereo not given) | -10.5% (inactive) | – |
| CN1CCC(=C2c3ccccc3C=Cc3ccccc32)CC1 | -3.54% (inactive) | – |
| O=c1c(-c2ccc(O)cc2)coc2cc(O)cc(O)c12 | -31.1% (inactive) | – |
| CCOC(=O)c1ncn2c1CN(C)C(=O)c1cc(F)ccc1-2 | -3.07% (inactive) | – |
| CC1COc2c(N3CCN(C)CC3)c(F)cc3c(=O)c(C(=O)O)cn1c23 (stereo not given) | 1.89% (inactive) | – |
| CC[N+](CC)(CC)CCOc1cccc(OCC[N+](CC)(CC)CC)c1OCC[N+](CC)(CC)CC | -3.85% (inactive) | – |
| O=C1N(c2ccccc2)c2ccccc2C1(Cc1ccncc1)Cc1ccncc1 | 0.127% (inactive) | – |
| O=c1[nH]cc(F)c(=O)[nH]1 | 0.346% (inactive) | – |

| Structure (SMILES) | activity change, positive = activation | Potency |
| --- | --- | --- |
| CN1C(C(=O)Nc2ccccn2)=C(O)c2ccccc2S1(=O)=O | 1.81% (inactive) | – |
| COc1cc2c(c(OC)c1OC)-c1ccc(OC)c(=O)cc1[C@@H](NC(C)=O)CC2 | -31% (inactive) | – |
| CC12CC3CC(C)(C1)CC(N)(C3)C2 | -8.64% (inactive) | – |
| CC(C)Cc1ccc(C(C)C(=O)O)cc1 (stereo not given) | -5.3% (inactive) | – |
| CN1CCC(=C2c3ccccc3CC(=O)c3sccc32)CC1 | -4.18% (inactive) | – |
| CCc1cccc2c3c([nH]c12)C(CC)(CC(=O)O)OCC3 (stereo not given) | -12.2% (inactive) | – |
| CC(C)NCC(O)COc1ccc(CCOCC2CC2)cc1 (stereo not given) | -2.46% (inactive) | – |
| CC#C[C@]1(O)CC[C@H]2[C@@H]3CCC4=CC(=O)CCC4=C3[C@@H](c3ccc(N(C)C)cc3)C[C@@]21C | -4.35% (inactive) | – |
| COc1ccc2c(c1)c(CC(=O)O)c(C)n2C(=O)c1ccc(Cl)cc1 | -3.09% (inactive) | – |
| CCOC(=O)C(C)(C)Oc1ccc(Cl)cc1 | 1.95% (inactive) | – |
| CN(C)CCCN1c2ccccc2CCc2ccc(Cl)cc21 | -1.15% (inactive) | – |
| Cc1cn([C@H]2C[C@H](N=[N+]=[N-])[C@@H](CO)O2)c(=O)[nH]c1=O | -0.203% (inactive) | – |
| CCN1CCCC1CNC(=O)c1cc(S(=O)(=O)CC)c(N)cc1OC (stereo not given) | 0.887% (inactive) | – |
| COc1ccc2[nH]cc(CCNC(C)=O)c2c1 | -4.62% (inactive) | – |
| CN(Cc1cnc2nc(N)nc(N)c2n1)c1ccc(C(=O)N[C@@H](CCC(=O)O)C(=O)O)cc1 | 2.63% (inactive) | – |
| Cc1cc(C(C)(C)C)cc(C)c1CC1=NCCN1 | -4.15% (inactive) | – |
| Cc1ccccc1N1C(=O)c2cc(S(N)(=O)=O)c(Cl)cc2NC1C (stereo not given) | -2.14% (inactive) | – |
| COc1nc(C)nc(Cl)c1NC1=NCCN1 | -0.785% (inactive) | – |
| Clc1ccc(C(c2ccccc2Cl)C(Cl)Cl)cc1 (stereo not given) | 0.413% (inactive) | – |
| Cc1cn([C@H]2C=C[C@@H](CO)O2)c(=O)[nH]c1=O | 3.49% (inactive) | – |

From PubChem BioAssay (NCATS)
